Among the data in PubChem BioAssay (EPA / NIEHS) are AC50 and outcome values, retold here.

Molecules are shown by their SMILES. Results filed as inconclusive are left out. The source made the active and inactive calls. The calls were made as follows, unless noted: active = hit-call score of the fitted dose curve at least 0.9, where 1 is the maximum; inconclusive = response in the unintended direction; inactive = score below 0.9.

Read-out in assay [1]: Pselectin, SELP (gene 6403)
The assay is described as follows: BSK_4H_Pselectin: BioMAP Diversity Plus: 4H Assay for Pselectin Biomarker Activity (AID 2283026; active = hit-call score of the fitted dose curve at least 0.9, where 1 is the maximum; inactive = score below 0.9). The settings on record: primary human endothelial cells (HUVEC); actives raise or lower the signal. The essentials: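 Bidirectional fits against DMSO gave the endpoint. Cells: primary human umbilical vein endothelium, chemical-treated for 24 h before ELISA detection of P-selectin.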

Read-out in assay [2]: Macrophage colony-stimulating factor (MCSF), CSF1 (gene 1435)
The assay is described as follows: BSK_CASM3C_MCSF: BioMAP Diversity Plus: CASM3C Assay for Macrophage colony-stimulating factor (MCSF) Biomarker Activity (AID 2283044; active = hit-call score of the fitted dose curve at least 0.9, where 1 is the maximum; inactive = score below 0.9;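 also: M-CSF protein amount quantified by ELISA after 24 h exposure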). Conditions: primary human coronary artery smooth muscle cells; actives raise or lower the signal.

Read-out in assay [3]: Low-density lipoprotein receptor (LDLR), LDLR (gene 3949)
The assay is described as follows: BSK_CASM3C_LDLR: BioMAP Diversity Plus: CASM3C Assay for Low-density lipoprotein receptor (LDLR) Biomarker Activity (AID 2283045; active = hit-call score of the fitted dose curve at least 0.9, where 1 is the maximum; inactive = score below 0.9;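 also: LDLR protein level on the cell surface quantified by ELISA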). The settings on record: primary human coronary artery smooth muscle cells; actives raise or lower the signal.

Read-out in assay [4]: serum amyloid A (SAA), SAA1 (gene 6288)
The assay is described as follows: BSK_CASM3C_SAA: BioMAP Diversity Plus: CASM3C Assay for serum amyloid A (SAA) Biomarker Activity (AID 2283049; active = hit-call score of the fitted dose curve at least 0.9, where 1 is the maximum; inactive = score below 0.9;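 also: SAA protein level quantified by ELISA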). Conditions: primary human coronary artery smooth muscle cells; actives raise or lower the signal.

Read-out in assay [5]: Interferon-gamma inducible Protein 10 (IP10), CXCL10 (gene 3627)
The assay is described as follows: BSK_hDFCGF_IP10: BioMAP Diversity Plus: hDFCGF Assay for Interferon-gamma inducible Protein 10 (IP10) Biomarker Activity (AID 2283053; active = hit-call score of the fitted dose curve at least 0.9, where 1 is the maximum; inactive = score below 0.9). The settings on record: primary human foreskin fibroblasts; actives raise or lower the signal. The essentials: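 Chemical-treated human skin fibroblasts (primary) were sampled at 24 h for IP-10 by ELISA. Both increases and decreases relative to DMSO were scored.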

Read-out in assay [6]: Vascular cell adhesion molecule 1 (VCAM1), VCAM1 (gene 7412)
The assay is described as follows: BSK_CASM3C_VCAM1: BioMAP Diversity Plus: CASM3C Assay for Vascular cell adhesion molecule 1 (VCAM1) Biomarker Activity (AID 2283055; active = hit-call score of the fitted dose curve at least 0.9, where 1 is the maximum; inactive = score below 0.9;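 also: VCAM-1 protein level quantified by ELISA on the cells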). Conditions: primary human coronary artery smooth muscle cells; actives raise or lower the signal.

Read-out in assay [7]: Macrophage colony-stimulating factor (MCSF), CSF1 (gene 1435)
The assay is described as follows: BSK_hDFCGF_MCSF: BioMAP Diversity Plus: hDFCGF Assay for Macrophage colony-stimulating factor (MCSF) Biomarker Activity (AID 2283060; active = hit-call score of the fitted dose curve at least 0.9, where 1 is the maximum; inactive = score below 0.9). Conditions: AC50: primary human foreskin fibroblasts, actives raise or lower the signal unless noted; outcome: primary human foreskin fibroblasts, actives raise or lower the signal unless noted. The essentials: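 ELISA read-out of M-CSF in human dermal foreskin fibroblast cultures, 24 h after chemical dosing; gain or loss of signal fitted bidirectionally relative to DMSO baseline.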

The nature of assay [8]: ATG_ERE_CIS: Attagene CIS-FACTORIAL HepG2 Assay for Estrogen Response Element (ERE) (AID 2282940; active = hit-call score of the fitted dose curve at least 0.9, where 1 is the maximum; inactive = score below 0.9). The settings on record: HepG2 ERE cis-reporter, Attagene RNA transcript; actives raise or lower the signal. The essentials:
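Measuring endogenous transcription factor output, the assay doses transfected HepG2 cells for 24 hours and quantifies reporter transcripts by fluorescent RT-PCR and capillary electrophoresis, with DMSO as baseline.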

Assay [9] concerns the target Steroid hormone receptor ERR1 (Homo sapiens) (UniProt P11474). The assay is described as follows: ATG_ERRa_TRANS: Attagene TRANS-FACTORIAL HepG2 Assay for human Estrogen-Related Receptor alpha (ERRa) (AID 2282971). The settings on record: HepG2 Attagene TRANS reporter, ERRa transactivation. The essentials: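 Transfected HepG2, 24 h dosing, ERRa-Gal4 chimera driving GAL4-UAS reporter. Readout: reporter mRNA via RT-PCR plus capillary electrophoresis (fluorescence). Positive direction vs DMSO control.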

Assay [10] concerns the target Glucocorticoid receptor (Homo sapiens) (UniProt P04150). The assay is described as follows: ATG_GR_TRANS: Attagene TRANS-FACTORIAL HepG2 Assay for human Glucocorticoid Receptor (GR) (AID 2282978).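 Also: activators score as hits since higher reporter transcript over DMSO is fitted.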 Conditions: HepG2 Attagene TRANS GR reporter, mRNA transcription. In a few lines: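 HepG2 cells transiently transfected with multiplexed reporter units in which chimeric NR-GAL4 proteins drive GAL4-UAS reporters; 24 h compound exposure. Reporter mRNA measured by RT-PCR, 6-FAM labelling, HpaI digestion and capillary electrophoresis; gain-of-signal fitted versus DMSO.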

A short description of assay [11]: ACEA_AR_agonist_AUC_viability: ACEA Biosciences xCELLigence Real-Time Cell Analysis on Androgen Receptor Agonism for Viability (AID 2283775). The essentials: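 Viability endpoint from xCELLigence impedance in 22Rv1 prostate cells at 80 h. Eight-point series, 100 uM maximum final.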
A short description of assay [12]: ACEA_AR_antagonist_AUC_viability: ACEA Biosciences xCELLigence Real-Time Cell Analysis on Androgen Receptor Antagonism for Viability (AID 2283776).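 Also: 22Rv1 human prostate cancer cells growing on impedance electrode plates; area under impedance growth curve at 80 h after dosing as viability; hits lower the growth signal relative to DMSO meaning cytotoxicity.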 In a few lines:
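Real-time electrical impedance tracks 22Rv1 proliferation after continuous compound exposure (top 100 uM final, 1:4 steps, 8 concentrations). The 80 h area-under-curve serves as the cytotoxicity readout relative to DMSO.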

Assay [13] deals with Retinoic acid receptor RXR-alpha (Homo sapiens) (UniProt P19793). The assay is described as follows: OT_NURR1_NURR1RXRa_1440: Odyssey Thera (OT) 24-hour HEK293T Protein Complementation Assay for Nurr1/retinoid X receptor (RXR) (AID 2283386). The essentials: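 Cell-based binding reporter: HEK293T cells, 24 h exposure, fluorescence-detected fragment complementation, DMSO as baseline.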
Sequence of Retinoic acid receptor RXR-alpha (Homo sapiens) (P19793 whole entry, looked up, the tested form may be a part): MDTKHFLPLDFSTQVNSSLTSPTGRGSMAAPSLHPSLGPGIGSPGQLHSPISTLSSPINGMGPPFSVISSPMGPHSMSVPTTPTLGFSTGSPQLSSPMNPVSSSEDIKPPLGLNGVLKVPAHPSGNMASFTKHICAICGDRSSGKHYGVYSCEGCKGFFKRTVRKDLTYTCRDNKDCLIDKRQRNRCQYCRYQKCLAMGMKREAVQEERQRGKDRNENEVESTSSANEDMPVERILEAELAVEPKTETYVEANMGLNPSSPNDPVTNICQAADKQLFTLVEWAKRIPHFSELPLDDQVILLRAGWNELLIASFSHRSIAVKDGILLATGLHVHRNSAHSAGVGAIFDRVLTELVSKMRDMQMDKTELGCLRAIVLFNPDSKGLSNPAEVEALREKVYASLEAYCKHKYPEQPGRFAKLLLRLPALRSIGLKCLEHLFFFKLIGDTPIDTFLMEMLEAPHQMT

Assay [14] addresses Peroxisome proliferator-activated receptor gamma (Homo sapiens) (UniProt P37231). The assay is described as follows: OT_PPARg_PPARgSRC1_0480: Odyssey Thera (OT) 8-hour Protein-Complementation Assay for Peroxisome Proliferator-activated Receptor Gamma / SRC-1 Co-activator (AID 2283387).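 Also: nuclear to cytoplasmic split Venus YFP fluorescence ratio reporting PPARg SRC-1 interaction.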 In a few lines: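 Read-out: 488 nm N/C fluorescence ratio from complemented Venus YFP fragments, ≥350 cells per image, gain-of-signal fitted against DMSO baseline. Fusions of PPARg/SRC-1 with IFP1/IFP2 expressed transiently in HEK293T; compounds applied 8 h.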

For assay [15] the target is unchanged. The assay is described as follows: OT_PPARg_PPARgSRC1_1440: Odyssey Thera (OT) 24-hour Protein-Complementation Assay for Peroxisome Proliferator-activated Receptor Gamma/ SRC-1 Co-activator (AID 2283388).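 Also: nuclear to cytoplasmic ratio of reconstituted Venus YFP fluorescence in fixed imaged cells.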 The essentials:
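Readout: nuclear-to-cytoplasmic 488 nm fluorescence ratio, ≥350 cells per image, 8 images per well, after 24 h compound exposure of HEK293T expressing PPARg/SRC-1 split-YFP fusions. Activity fitted in positive direction against DMSO.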

The target in assay [16] is human Vitamin D Receptor (VDR), VDR (gene 7421) (UniProt P11473). The assay is described as follows: ATG_VDR_TRANS: Attagene TRANS-FACTORIAL HepG2 Assay for human Vitamin D Receptor (VDR) (AID 2283022). The essentials:
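RT-PCR/capillary electrophoresis read-out of reporter mRNA induction in transiently transfected HepG2; 24 h dosing; chimeric NR-Gal4 (TRANS format); gain-of-signal fit against DMSO baseline.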

Assay [17] deals with Estrogen receptor beta (Homo sapiens) (UniProt Q92731). The assay is described as follows: OT_ER_ERbERb_0480: Odyssey Thera (OT) 8-hour HEK293T Protein-Complementation Assay for Estrogen Receptor-beta/-beta Homodimer (AID 2283357).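 Also: active means signal gain over DMSO baseline.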 In a few lines: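 Homodimerization of ER-beta LBD measured by protein-fragment complementation in HEK293T; 8 h dosing; fixed, Draq5 counterstain; fluorescence intensity gain over DMSO baseline, positive fitting direction; laser scanning cytometry.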
Sequence of Estrogen receptor beta (Homo sapiens) (Q92731 whole entry, looked up, the tested form may be a part): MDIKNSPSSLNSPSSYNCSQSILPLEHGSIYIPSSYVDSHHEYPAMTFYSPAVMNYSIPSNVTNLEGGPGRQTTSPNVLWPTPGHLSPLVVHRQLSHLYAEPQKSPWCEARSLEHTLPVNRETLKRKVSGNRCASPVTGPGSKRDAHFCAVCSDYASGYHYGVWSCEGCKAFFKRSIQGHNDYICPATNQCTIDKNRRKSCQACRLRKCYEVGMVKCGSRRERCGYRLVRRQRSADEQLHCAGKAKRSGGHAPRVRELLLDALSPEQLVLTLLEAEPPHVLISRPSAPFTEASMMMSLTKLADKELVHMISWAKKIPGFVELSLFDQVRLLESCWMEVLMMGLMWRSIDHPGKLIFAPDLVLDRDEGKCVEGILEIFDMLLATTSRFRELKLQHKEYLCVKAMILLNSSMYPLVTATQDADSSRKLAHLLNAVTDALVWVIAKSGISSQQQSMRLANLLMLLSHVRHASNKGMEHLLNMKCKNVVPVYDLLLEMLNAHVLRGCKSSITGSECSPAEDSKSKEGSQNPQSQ

For assay [18] the target is unchanged. The assay is described as follows: OT_ER_ERbERb_1440: Odyssey Thera (OT) 24-hour HEK293T Protein-Complementation Assay for Estrogen Receptor-beta/-beta Homodimer (AID 2283380).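 Also: scored as signal increase over DMSO baseline for both agonists and antagonists.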 In a few lines: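 HEK293T cells stably expressing ER beta LBD (aa 310-547) homodimer fragment-complementation reporter, dosed 24 h. Cells formaldehyde-fixed, Draq5-stained; gain in nuclear (agonist) or nuclear plus cytoplasmic (antagonist) fluorescence versus DMSO read by laser scanning cytometry.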

The nature of assay [19]: CCTE_Harrill_HTTr_CellCount_MCF7: CCTE's Cell Proliferation Assessment for the High-Throughput Transcriptomics (HTTr) Platform, Harrill Lab (AID 2284012).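 Also: intended direction is loss of nuclei count meaning fewer cells.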 The essentials: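 For this full-screen endpoint, MCF-7 cultures received eight compound dilutions for six hours. Well nuclei counts from Hoechst imaging were analyzed relative to DMSO.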
Assay [20] addresses human Retinoic Acid Receptor gamma (RARg), RARG (gene 5916) (UniProt P13631). The assay is described as follows: ATG_RARg_TRANS: Attagene TRANS-FACTORIAL HepG2 Assay for human Retinoic Acid Receptor gamma (RARg) (AID 2283009). In a few lines: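 Gain-of-signal relative to DMSO is reported from fluorescent capillary electrophoresis of RT-PCR reporter products. These came from HepG2 cells expressing transfected RARg-GAL4 chimeras with UAS reporters, harvested 24 h after dosing.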

Sequence of human Vitamin D Receptor (VDR), VDR (gene 7421) (P11473 whole entry, looked up, the tested form may be a part): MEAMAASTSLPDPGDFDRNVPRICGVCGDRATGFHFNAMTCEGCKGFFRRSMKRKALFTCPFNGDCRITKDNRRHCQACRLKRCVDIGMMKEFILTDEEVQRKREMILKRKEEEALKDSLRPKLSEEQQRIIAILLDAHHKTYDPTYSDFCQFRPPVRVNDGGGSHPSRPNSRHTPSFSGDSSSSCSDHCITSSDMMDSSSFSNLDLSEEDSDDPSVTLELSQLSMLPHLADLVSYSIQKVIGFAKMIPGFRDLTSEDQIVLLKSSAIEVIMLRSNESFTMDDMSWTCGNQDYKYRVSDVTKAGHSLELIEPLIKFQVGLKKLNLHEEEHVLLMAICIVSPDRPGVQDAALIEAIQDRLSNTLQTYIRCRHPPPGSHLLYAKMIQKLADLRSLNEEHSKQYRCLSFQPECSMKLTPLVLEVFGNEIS
Sequence of Steroid hormone receptor ERR1 (Homo sapiens) (P11474 whole entry, looked up, the tested form may be a part): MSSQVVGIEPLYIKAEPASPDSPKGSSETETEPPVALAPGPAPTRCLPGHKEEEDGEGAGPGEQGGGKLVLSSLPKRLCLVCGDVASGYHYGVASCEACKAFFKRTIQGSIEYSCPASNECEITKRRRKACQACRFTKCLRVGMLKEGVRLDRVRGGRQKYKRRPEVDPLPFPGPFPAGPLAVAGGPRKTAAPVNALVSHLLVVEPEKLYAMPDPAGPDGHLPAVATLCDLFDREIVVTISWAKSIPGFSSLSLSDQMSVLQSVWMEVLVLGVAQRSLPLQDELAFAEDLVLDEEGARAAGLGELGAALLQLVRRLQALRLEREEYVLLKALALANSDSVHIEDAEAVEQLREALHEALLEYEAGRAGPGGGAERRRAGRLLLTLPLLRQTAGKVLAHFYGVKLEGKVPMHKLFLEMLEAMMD
Sequence of Peroxisome proliferator-activated receptor gamma (Homo sapiens) (P37231 whole entry, looked up, the tested form may be a part): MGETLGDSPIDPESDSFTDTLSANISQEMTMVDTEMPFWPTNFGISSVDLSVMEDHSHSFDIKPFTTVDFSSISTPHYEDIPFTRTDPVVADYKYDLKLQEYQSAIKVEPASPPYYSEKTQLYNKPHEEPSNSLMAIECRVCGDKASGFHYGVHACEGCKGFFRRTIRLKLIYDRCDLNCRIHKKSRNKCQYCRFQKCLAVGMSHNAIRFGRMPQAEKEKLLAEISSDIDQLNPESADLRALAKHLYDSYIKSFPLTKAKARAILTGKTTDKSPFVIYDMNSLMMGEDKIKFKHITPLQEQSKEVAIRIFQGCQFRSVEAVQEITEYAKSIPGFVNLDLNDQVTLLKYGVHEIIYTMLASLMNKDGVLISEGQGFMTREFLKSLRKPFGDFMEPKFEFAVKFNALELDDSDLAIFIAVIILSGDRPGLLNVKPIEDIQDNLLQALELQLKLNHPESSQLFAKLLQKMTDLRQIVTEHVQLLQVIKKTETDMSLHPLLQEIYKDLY
Sequence of Glucocorticoid receptor (Homo sapiens) (P04150 whole entry, looked up, the tested form may be a part): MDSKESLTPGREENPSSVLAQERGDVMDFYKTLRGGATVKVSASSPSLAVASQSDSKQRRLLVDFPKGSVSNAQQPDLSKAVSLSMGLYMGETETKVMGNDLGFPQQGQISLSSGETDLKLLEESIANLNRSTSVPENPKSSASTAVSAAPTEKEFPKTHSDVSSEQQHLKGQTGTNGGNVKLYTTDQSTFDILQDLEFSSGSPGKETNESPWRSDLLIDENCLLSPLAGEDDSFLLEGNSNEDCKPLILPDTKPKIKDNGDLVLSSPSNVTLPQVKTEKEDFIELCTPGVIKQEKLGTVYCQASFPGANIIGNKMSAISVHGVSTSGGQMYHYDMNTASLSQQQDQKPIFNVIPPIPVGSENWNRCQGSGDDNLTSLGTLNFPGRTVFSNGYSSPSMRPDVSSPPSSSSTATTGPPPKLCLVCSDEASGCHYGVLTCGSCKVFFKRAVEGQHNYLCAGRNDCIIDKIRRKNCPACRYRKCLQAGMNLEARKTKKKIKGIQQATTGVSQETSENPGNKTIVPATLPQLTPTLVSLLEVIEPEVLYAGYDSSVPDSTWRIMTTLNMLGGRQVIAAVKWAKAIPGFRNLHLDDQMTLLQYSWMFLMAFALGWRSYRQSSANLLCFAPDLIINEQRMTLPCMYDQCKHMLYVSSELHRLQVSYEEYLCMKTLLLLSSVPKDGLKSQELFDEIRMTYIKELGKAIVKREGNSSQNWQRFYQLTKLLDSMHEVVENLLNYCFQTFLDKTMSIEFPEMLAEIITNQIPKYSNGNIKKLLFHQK
Sequence of human Retinoic Acid Receptor gamma (RARg), RARG (gene 5916) (P13631 whole entry, looked up, the tested form may be a part): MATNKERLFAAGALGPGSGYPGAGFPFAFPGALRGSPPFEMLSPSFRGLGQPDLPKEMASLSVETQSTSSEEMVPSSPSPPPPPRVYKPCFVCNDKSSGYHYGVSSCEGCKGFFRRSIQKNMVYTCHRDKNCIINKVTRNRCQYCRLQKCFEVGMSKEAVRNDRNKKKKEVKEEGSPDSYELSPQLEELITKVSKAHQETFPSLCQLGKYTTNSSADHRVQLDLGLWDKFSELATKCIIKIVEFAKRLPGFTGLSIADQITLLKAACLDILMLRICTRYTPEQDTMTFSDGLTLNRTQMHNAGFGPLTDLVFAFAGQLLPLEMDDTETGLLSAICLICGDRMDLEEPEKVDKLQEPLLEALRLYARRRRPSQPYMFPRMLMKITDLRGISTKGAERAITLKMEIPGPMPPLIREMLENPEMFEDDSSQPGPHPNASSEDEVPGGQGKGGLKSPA

In general, AC50 refers to the concentration giving half of the maximal activity seen. On to `CN(C)c1ccc(C(c2ccccc2)c2ccc(N(C)C)cc2)cc1`, for which, in assay [1], the AC50 was 7.46 µM (active). Further, the outcome in [2], in [3], in assay [4], in [5], in assay [6] and in assay [7] was inactive.

Consider `c1cc(N(CC2CO2)CC2CO2)ccc1Cc1ccc(N(CC2CO2)CC2CO2)cc1` (stereo unspecified), for which the outcome in assay [8], in assay [9] and in assay [10] was inactive.

`O=C1NC(=O)[C@@H]2CC=CC[C@H]12`: the compound was called inactive in assay [9].

Turning to `C1=CCC=C1`, the result in assay [11] and in [12] was inactive.

With `CCCCOC(=O)COc1ccc(Cl)cc1Cl`, the call in [13], in assay [14], in [15], in assay [11] and in assay [12] was inactive.

In the case of `CC1=NN(c2cc(Cl)c(S(=O)(=O)O)cc2Cl)C(=O)C1N=Nc1ccc(S(=O)(=O)O)cc1` (stereo unspecified), the outcome in assay [14], in assay [15] and in [12] was inactive.

Regarding `CCCN[C@H]1CCc2nc(N)sc2C1`, the compound was classed as inactive in assay [16].

In the case of `C=C1CC[C@H]2C[C@@H]1C2(C)C`, the result in assay [8], in [17], in assay [18], in assay [14], in assay [15] and in assay [11] was inactive. Further, the compound was classed as inactive in [12].

As to `CN(C)CCCN1c2ccccc2CCc2ccc(Cl)cc21`, the compound was called inactive in [10] and in [19].

For `Nc1ccc(S(=O)(=O)Nc2cnc3ccccc3n2)cc1`, the compound was called inactive in assay [17], in [18], in assay [13], in assay [14] and in assay [15].

In the case of `Cc1cc(C)c(S(=O)(=O)O)cc1N=Nc1cc(S(=O)(=O)O)c2ccccc2c1O`, the result in [16], in assay [17], in [18], in assay [13], in assay [14] and in assay [15] was inactive. Moreover, the compound was classed as inactive in assay [11] and in [12].

With `CCOC(=O)CC(=O)OCC`, the outcome in assay [20], in assay [16], in assay [13] and in assay [11] was inactive.

With `Cc1cccnc1`, the result in [1], in assay [2], in assay [3], in assay [4], in assay [5] and in assay [6] was inactive. Moreover, the outcome in [7], in [17], in assay [18], in [13], in assay [14] and in [15] was inactive. Also, the call in assay [12] was inactive.

Turning to `F[B-](F)(F)F`, the result in assay [13], in assay [14], in [15], in assay [11] and in [12] was inactive.

As for `CCCCCCCCCCCCCC`, the call in assay [16] and in assay [19] was inactive.

Turning to `CC(C)=CCOC(=O)c1ccccc1`, the compound was classed as inactive in [10] and in assay [16].

On to `O=C(O)c1cc(Cl)cc(Cl)c1O`, for which, in [19], the result was inactive.

Turning to `[O-][n+]1ccc(Cl)cc1`, the outcome in assay [10] was inactive.

Turning to `CC1=C(CC=O)C(C)(C)CCC1`, the outcome in assay [16] was inactive.

Regarding `Cc1cc(-n2nc3ccc(Cl)cc3n2)c(O)c(C(C)(C)C)c1`, the outcome in [1], in assay [2], in [3], in assay [4], in assay [5] and in assay [6] was inactive. Moreover, the outcome in [7] was inactive.

Consider `C[Si](C)(C)O[Si](C)(C)O[Si](C)(C)C`, for which the call in assay [17], in assay [18], in assay [13], in assay [14], in [15] and in assay [11] was inactive. Also, the compound was called inactive in assay [12].

`OCCN(CCO)c1cccc(Cl)c1`: in assay [16], the outcome was inactive.

Consider `CCCCCCCCCCC1CO1` (stereo unspecified), for which the result in assay [16], in assay [2], in [3] and in assay [4] was inactive. In addition, the AC50 in assay [1] was 33.3 µM (active); in [5], 34 µM (active); in assay [6] it was 3.97 µM (active); in assay [7], 20 µM (active).

Turning to `CN(C)CCC(c1ccc(Cl)cc1)c1ccccn1` (stereo unspecified), the AC50 in assay [1] is 0.502 µM (active). The outcome in [2], in assay [3], in assay [4], in [5], in assay [6] and in assay [7] was inactive.

`NC(N)=Nc1nc(CSCCC(N)=NS(N)(=O)=O)cs1`: the AC50 in assay [8] is 26.1 µM (active). The outcome in assay [9] and in [19] was inactive.
